This passage reports composite z-score and composite Z-score results from PubChem BioAssay.

Activity calls are given as the source filed them.

The target of assay [1] is Albumin (Bos taurus) (UniProt P02769). In words: compounds binding labelled BSA control protein – biochemical, small-molecule microarray, Alexa647 label, 635/667 nm fluorescence, artefact control for SMM control protein annotation, profiling panel (AID 1118).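 Further: score merges 667 nm emission intensity and signal-to-noise per printed compound spot.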 As to conditions: BSA-A647 binding, fluorescence 635 nm, higher = more signal.
Assay [2] in a line: probe aXIP binding to arrayed compounds – biochemical, NeuroSMM set, 635/667 nm fluorescence, primary screen (AID 1119).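 Further: probe is the protein aXip251-270 applied at 1 µg/mL to compound-printed slides; binding of probe to printed compounds measured as 667 nm fluorescence plus signal to noise.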 As to conditions: small-molecule microarray, higher = more signal, called active from +8 up or from −8 down.
Assay [3] in a line: probe aNOTCH3 binding on compound microarray – biochemical, small-molecule microarray, 635/667 nm fluorescence, primary screen (AID 1120).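 Further: probe is a biotin-tagged antibody raised against NOTCH3 rather than NOTCH3 protein; score merges spot fluorescence near 667 nm with spot signal to noise.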 Particulars: higher = more signal.
A short description of assay [4]: probe aNOTCH2 binding on compound microarray – biochemical, small-molecule microarray, 635/667 nm fluorescence, primary screen (AID 1121).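 Further: score merges feature fluorescence read at 667 nm with its signal to noise.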 Particulars: higher = more signal.
The target of assay [5] is Carbonic anhydrase 2 (Homo sapiens) (UniProt P00918). Kind of assay: compounds binding carbonic anhydrase 2 – biochemical, small-molecule microarray, Alexa647-labelled CAII, profiling panel (AID 1122). Particulars: CAII-A647 binding fluorescence, higher = more signal.
The nature of assay [6]: COS7 lysate on small-molecule microarray, probe aHis, 635 nm (AID 1123).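 Further: z-score combines 667nm fluorescence intensity with signal-to-noise per printed compound spot.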 As to conditions: COS7 cell lysate, fluorescence, higher = more signal.
Assay [7] is described as follows: probe aLAP1 signal on lysate-treated microarray – cell lysate, small-molecule microarray, COS7 lysate, primary screen (AID 1124).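 Further: lysate comes from COS7 cells expressing LAP1 and is applied at 0.3 µg/mL; score merges spot fluorescence near 667 nm with signal-to-noise over triplicate slides.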 Particulars: probe aLAP1, fluorescence, higher = more signal.
The test system of assay [8] is Sam68 (KHDRBS1). Kind of assay: compounds binding KHDRBS1 protein – biochemical, small-molecule microarray, 635 nm fluorescence, primary screen (AID 1125).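 Further: score merges 667 nm channel intensity with signal to noise over triplicate slides.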 Particulars: higher = more signal.
Assay [9] deals with Chordin-like protein 2 (CHRDL2). Kind of assay: compounds binding chordin-like 2 – biochemical, small-molecule microarray, 635 nm fluorescence, primary screen (AID 1126).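 Further: printed compound slides probed with Chrdl2 protein at 4 µg/mL for 1 h at 4 C; score merges 667 nm emission intensity with signal to noise over three replicate slides.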 As to conditions: fluorescence 635 nm, higher = more signal.
For assay [10], the target named is Concanavalin-A (Canavalia ensiformis) (UniProt P02866). Kind of assay: compounds binding concanavalin A lectin – biochemical, small-molecule microarray, Alexa647 label, 635 nm, artefact control for SMM control protein annotation, primary screen (AID 1127).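 Further: z combines 667 nm emission intensity with signal-to-noise across three replicate slides.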 As to conditions: ConA-A647 binding fluorescence, higher = more signal.
Concanavalin-A (Canavalia ensiformis), sequence (P02866 whole entry, looked up): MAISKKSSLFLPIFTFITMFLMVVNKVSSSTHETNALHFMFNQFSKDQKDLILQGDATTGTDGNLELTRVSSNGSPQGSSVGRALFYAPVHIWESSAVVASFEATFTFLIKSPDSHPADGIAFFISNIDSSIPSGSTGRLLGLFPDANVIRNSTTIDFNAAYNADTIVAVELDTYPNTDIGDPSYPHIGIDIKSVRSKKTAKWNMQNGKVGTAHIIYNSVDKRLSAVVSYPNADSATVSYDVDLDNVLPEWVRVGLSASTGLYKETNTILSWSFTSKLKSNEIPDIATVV

Albumin (Bos taurus), sequence (P02769 whole entry, looked up): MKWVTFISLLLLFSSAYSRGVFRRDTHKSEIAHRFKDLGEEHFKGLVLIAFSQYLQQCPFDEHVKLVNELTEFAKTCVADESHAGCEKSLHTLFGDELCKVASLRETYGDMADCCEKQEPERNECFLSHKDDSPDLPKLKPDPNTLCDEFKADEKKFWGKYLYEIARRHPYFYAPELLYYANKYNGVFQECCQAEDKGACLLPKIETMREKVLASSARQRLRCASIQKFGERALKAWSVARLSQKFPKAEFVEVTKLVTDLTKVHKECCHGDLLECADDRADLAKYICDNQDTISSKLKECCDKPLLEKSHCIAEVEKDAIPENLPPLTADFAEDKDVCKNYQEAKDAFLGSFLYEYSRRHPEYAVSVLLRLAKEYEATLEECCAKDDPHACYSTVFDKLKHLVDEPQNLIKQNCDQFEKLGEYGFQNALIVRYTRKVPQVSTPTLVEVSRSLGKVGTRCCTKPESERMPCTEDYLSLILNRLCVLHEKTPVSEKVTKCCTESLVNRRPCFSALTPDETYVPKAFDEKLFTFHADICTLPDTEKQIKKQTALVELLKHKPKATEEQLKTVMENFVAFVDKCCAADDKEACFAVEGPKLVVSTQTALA

In the case of `COCCOC(=O)N1C(=O)[C@@]2(c3cc(C#Cc4ccc(OC)cc4)ccc31)[C@H](C(=O)NC[C@H](O)c1ccccc1)[C@H]1C(=O)O[C@H](c3ccccc3)[C@H](c3ccccc3)N1[C@@H]2c1ccc(OCCO)cc1`, the composite z-score in [1] is 0.101; in assay [3], 0.0397; in assay [4], -0.146; in [5] it was 0.441; in [6], 1.72; in assay [7], 0.313. In addition, the composite z-score in assay [8] is 1.3; in assay [9] it was 0.195; in assay [10] it was 1.09. Further, the composite Z-score in assay [2] was -0.014 (inactive).
Turning to `COCC1=C2[C@@H](CCc3ccccc3)OB(O)C[C@@H]2[C@@H]2C(=O)N(C)C(=O)[C@@H]2C1`, the composite z-score was 0.229 in assay [1]; -0.0918 in assay [3]; -0.108 in assay [4]; 0.21 in assay [5]; 0.06 in assay [6]; -0.179 in assay [7]. Further, the results for the composite z-score in assay [8], in [9] and in [10] were 0.106, 0.5 and -0.141, respectively. For the same compound, the composite Z-score in [2] is 0.289 (inactive).
On to `COCCCNC(=O)[C@@]1(c2ccc([N+](=O)[O-])cc2)CC(=O)N(CC23CC4CC(CC(C4)C2)C3)[C@@H]1c1ccc(CO)cc1I`, for which the composite z-score is 0.0824 in [1]; -0.0751 in assay [3]; -0.0561 in [4]; 0.126 in assay [5]; 1.61 in assay [6]; 0.159 in assay [7]. The composite z-score in [8] is 0.745; in assay [9], -0.348; in [10] it was 0.905. Besides, the composite Z-score in [2] is 0.197 (inactive).
Consider `O=C1C2C=CC(C(O)c3cccc(O)c3)N(Nc3ccccc3)C2C(=O)N1c1ccccc1` (stereo not given), for which the composite z-score in assay [1] was 0.818; in [3], 0.185; in assay [4] it was -0.155; in assay [5] it was 0.792; in assay [6] it was 0.653; in [7], 0.069. Besides, the composite z-score is 0.16 in assay [8], -0.201 in assay [9] and 0.338 in [10]. In assay [2], the composite Z-score was 0.365 (inactive).
Regarding `COCCOC(=O)N1C(=O)[C@@]2(c3cc(C#CCC(C(=O)OC)C(=O)OC)ccc31)[C@H](C(=O)NC[C@H](O)c1ccccc1)[C@H]1C(=O)O[C@H](c3ccccc3)[C@H](c3ccccc3)N1[C@@H]2c1ccc(O)cc1`, the composite z-score in assay [1] was 0.661; in assay [3], -0.0014; in assay [4] it was -0.0974; in assay [5], 0.614; in assay [6] it was 1.67; in assay [7], 0.243. Besides, the composite z-score in assay [8] is 0.378; in assay [9] it was -0.769; in [10] it was 0.708. Moreover, in assay [2], the composite Z-score is -0.0756 (inactive).
In the case of `[N-]=[N+]=Nc1ccccc1C[C@]1(C(=O)NCc2ccccc2)COC(c2ccc(OCCCO)cc2)=N1`, the composite z-score is 0.784 in [1]; 0.0945 in assay [3]; -0.0859 in [4]; 0.383 in [5]; 2.52 in assay [6]; 0.171 in assay [7]. In addition, the figures for the composite z-score in assay [8], in [9] and in assay [10] were 1.3, -0.362 and 0.995, respectively. In addition, in assay [2], the composite Z-score is -0.135 (inactive).
Turning to `Cc1ccc([C@H]2C(C(=O)O)=C[C@@H](C(C)(C)C)N2S(=O)(=O)c2ccc(C)cc2)cc1`, the composite z-score amounted to 0.966 in assay [1]; 0.305 in assay [3]; 0.0746 in assay [4]; 0.531 in assay [5]; 1.99 in [6]; 0.868 in [7]. The composite z-score was 1.31 in assay [8], -0.202 in assay [9] and 1.21 in assay [10]. For the same compound, the composite Z-score in [2] was 0.0172 (inactive).
On to `C=C/C=C/[C@@H]1C(=C)CN([C@@H](Cc2ccccc2)C(=O)OC)[C@H]1[C@@H](O)Cc1ccccc1`, for which the composite z-score was 0.0797 in [1]; -0.0343 in assay [3]; -0.115 in assay [4]; 0.311 in assay [5]; 1.07 in assay [6]; 0.137 in [7]. In addition, the composite z-score stood at 1.09 in assay [8], 0.177 in assay [9] and 0.861 in [10]. For the same compound, the composite Z-score in assay [2] is 0.3 (inactive).
For the compound `CCc1cccc(NC(=O)O[C@H]2[C@H](OC(=O)Nc3ccccc3)[C@H](OC(=O)Nc3ccccc3)[C@@H](OC)O[C@@H]2CO)c1`, the composite z-score in assay [1] was 0.902; in [3], 0.211; in [4] it was -0.0481; in assay [5], 0.663; in assay [6], 2.57; in assay [7], 0.814. The values for the composite z-score in assay [8], in [9] and in assay [10] were 1.29, -0.539 and 1, respectively. In addition, the composite Z-score in assay [2] is 1.21 (inactive).
In the case of `COC(=O)[C@@]1(Cc2ccccc2)[C@H]2c3cc(C(=O)N4CCCC4)n(CCSCCO)c3C[C@H]2CN1C(=O)c1ccccc1`, the composite z-score in assay [1] worked out at 1.05; in assay [3], 0.543; in assay [4] it was 0.187; in assay [5], 0.841; in [6] it was 3.57; in [7], 1.22. Moreover, the composite z-score was 1.12 in assay [8], -0.997 in [9] and 0.554 in assay [10]. Moreover, in assay [2], the composite Z-score is -0.176 (inactive).
As to `COc1cc(NN2C(C(O)c3ccccc3)C=CC3C(=O)N(C)C(=O)C32)cc(OC)c1OC` (stereo not given), the composite z-score was 0.566 in [1]; 0.12 in [3]; -0.0817 in assay [4]; 0.781 in [5]; 1.73 in [6]; 0.481 in [7]. The results for the composite z-score in [8], in assay [9] and in assay [10] were 1.3, -0.179 and 0.659, respectively. In addition, the composite Z-score in [2] is 1.13 (inactive).
For the compound `CN1C(=O)C2C=CC(C(O)c3ccc(I)cc3)N(Nc3ccccc3)C2C1=O` (stereo not given), the composite z-score in assay [1] was 0.939; in assay [3] it was 0.323; in assay [4], -0.0389; in [5], 0.547; in assay [6], 1.91; in assay [7], 0.595. The results for the composite z-score in [8], in [9] and in assay [10] were 1.14, 0.569 and 1.15, respectively. The composite Z-score in [2] was 0.412 (inactive).
`O=C1[C@@H]2[C@@H](CC(COc3ccccc3)=C3[C@@H](CCc4ccccc4)OB(O)C[C@@H]32)C(=O)N1Cc1ccccc1`: the composite z-score in assay [1] was -0.0421; in assay [3], 0.0242; in assay [4] it was -0.13; in [5], 0.413; in assay [6], 0.782; in assay [7], 0.111. The composite z-score in [8] was -0.258; in assay [9], 0.139; in [10], 0.0019. Besides, in assay [2], the composite Z-score is 0.196 (inactive).
`NC(=O)N1C(=O)C2C(C1=O)C1C=C(CCCO)C2C(C2CC2)N1Cc1cccc(OC(F)(F)F)c1` (stereo not given): the composite z-score in [1] was 0.858; in assay [3] it was -0.349; in [4], -0.179; in assay [5] it was 0.653; in assay [6], 0.518; in assay [7], -0.0171. Besides, the values for the composite z-score in [8], in [9] and in assay [10] were 0.588, -0.489 and 0.221, respectively. In addition, the composite Z-score in assay [2] was 0.547 (inactive).
`C[C@@]12COC[C@]13C=C(Br)[C@H](C2)[C@@]1(CO1)C3=O`: the composite z-score in assay [1] was -0.717; in assay [3] it was -0.315; in [4], -0.124; in assay [5], -0.643; in assay [6] it was -0.47; in assay [7] it was 0. The composite z-score in assay [8] is -1.91; in assay [9] it was -0.211; in [10] it was -0.858. The composite Z-score in assay [2] was 0.112 (inactive).
Turning to `COc1cc2c(cc1O)C(c1ccc(CN3CCCC3)cc1)N(C)CC2` (stereo not given), the composite z-score in assay [1] is 0.462; in [3], -0.173; in assay [4] it was -0.127; in assay [5], 0.359; in assay [6], -0.138; in assay [7] it was 2.24. Also, the results for the composite z-score in assay [8], in [9] and in assay [10] were -0.645, -1.26 and 0.113, respectively. The composite Z-score in assay [2] was 0.142 (inactive).
On to `O=c1cccc(-c2ccco2)o1`, for which the composite z-score in [1] was 0.167; in assay [3], 0.0522; in [4] it was -0.127; in [5], 0.25; in assay [6], 0.193; in assay [7], 0.462. Besides, the results for the composite z-score in [8], in assay [9] and in assay [10] were 0.969, 1.05 and 0.495, respectively. Further, the composite Z-score in [2] was 0.207 (inactive).
As for `COc1cc(NN2C(C(O)C3CCCCC3)C=CC3C(=O)N(c4ccccc4)C(=O)C32)cc(OC)c1OC` (stereo not given), the composite z-score in [1] is 1.07; in assay [3] it was 0.0205; in [4] it was 0.0888; in assay [5], 0.712; in assay [6], 2.65; in assay [7], 0.605. Also, the composite z-score was 1.3 in [8], -1.5 in assay [9] and 1.11 in assay [10]. Further, the composite Z-score in [2] is 1.13 (inactive).
Consider `CCN(CC)c1ccc(N2CC=CC34O[C@@H]5C=CCCOC(=O)C5[C@H]3C(=O)N(CCO)[C@@H]4C2=O)cc1` (stereo not given in full), for which the composite z-score in [1] was 0.0715; in assay [3], -0.341; in [4], -0.158; in [5] it was 0.898; in [6] it was -0.724; in assay [7], 0.624. In addition, the composite z-score is -0.661 in [8], -0.414 in assay [9] and -2.06 in assay [10]. Moreover, the composite Z-score in [2] is -0.296 (inactive).
As to `CN1C(=O)[C@@]2(Cc3ccccc3)N=C(c3ccc(OCCCO)cc3)O[C@H]2c2ccccc21`, the composite z-score in [1] is 0.495; in assay [3] it was 0.0894; in assay [4] it was -0.0226; in [5] it was 0.603; in assay [6], 2.68; in assay [7], -0.233. Also, the composite z-score is 1.19 in [8], 0.882 in assay [9] and 1.11 in assay [10]. The composite Z-score in assay [2] was 2.86 (inactive).
In the case of `COc1ccc([Si](C)(C)[C@H]2[C@H](CC(=O)N3CCC[C@H]3CO)O[C@@]3(C(=O)N(Cc4ccc(N5CCC5=O)cc4)c4ccccc43)[C@@H]2C)cc1`, the composite z-score in assay [1] was 0.669; in [3] it was -0.0182; in assay [4], -0.147; in [5] it was 0.474; in [6] it was 2.24; in assay [7], 0.568. Moreover, the values for the composite z-score in assay [8], in assay [9] and in assay [10] were 1.3, 1.25 and 1.13, respectively. In addition, the composite Z-score in assay [2] was 0.156 (inactive).
